# Assay results taken from PubChem BioAssay.
# Values joined by “and” are separate entries in the source; they are usually repeats but may differ in a detail not shown here. Identical values can stand only once. Active and inactive are the calls of the source.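 Rule for the calls, unless noted: active = thallium flux through the channel raised or lowered by more than 3 SD from vehicle-only wells, actives on both sides; inactive = the rest.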
# Columns and labels:
# [1] = liver-stage malaria parasite growth inhibition, primary screen, cell-based, HepG2, luciferase luminescence, HepG2 viability (AID 624349; in the data active = parasite load remaining mostly below about 12%, no sharp cut-off; inactive = mostly above about 10%;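 note: 100% = mean of DMSO negative control wells on the same plate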); settings: P. berghei liver stage in HepG2, luciferase luminescence, concentration not given here; parasite load remaining: stronger effect = lower value; viability: measured here: HepG2 viability without parasites
# [2] = Cy5 fluorescence interference with SSB-bound oligo, artefact control for HCV NS3 helicase inhibitor project, biochemical, NIH Clinical Collection, E. coli SSB (AID 743268; call rule not given here)
# [3] = system: Hepatitis C virus NS3 helicase; assay: HCV NS3 helicase inhibitors, primary screen, biochemical, fluorescence polarization, NIH Clinical Collection (AID 743270; call rule not given here); settings: NS3 helicase binding to Cy5-dT15 DNA, stronger effect = higher value, concentration not given here
# [4] = molecular target: Single-stranded DNA-binding protein (Escherichia coli (strain K12)) (UniProt P0AGE0); assay: E. coli SSB displacement from DNA, counter-screen for HCV NS3 helicase inhibitor project, biochemical, fluorescence polarization, NIH Clinical Collection (AID 743271; in the data active = inhibition above about 28%); settings: stronger effect = higher value, concentration not given here
# [5] = fluorescence interference in NS3h assay format, artefact control for HCV NS3 helicase inhibitor project, biochemical, NIH Clinical Collection (AID 743272; call rule not given here;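 note: HCV NS3 helicase with a Cy5 labelled single stranded DNA probe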); settings: fluorescence interference counterscreen, stronger effect = lower value
# [6] = modulation of C. elegans fzo-1 (AID 1259413; call rule not given here;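 note: fzo-1 mutant C. elegans worms in liquid wells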); settings: C. elegans fzo-1 modulator screen, mean read-out; stronger effect = higher value
# [7] = differential killing of epithelial or mesenchymal cells, primary screen, imaging, PC-3E GFP, TEM4-18 mCherry, co-culture (AID 1345086;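 active = compounds killing one labelled cell type while sparing the other, by normalised counts and ratio limits, not self-fluorescent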;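 for all read-outs here: cells exposed to compound for 72 h before imaging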;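 for red/green cell ratio (normalised): normalised mesenchymal count divided by normalised epithelial count so high means epithelial killing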); settings: imaging cell counts, at 1 µM; for red/green cell ratio (normalised): actives lie on both sides, counts scaled to control wells, 1 = unselective
# [8] = sensitizers of A549 cells to miR-34 induction, primary screen, imaging, A549 dox-inducible miR-34, nuclei and caspase counts (AID 1347080;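 active = compounds whose cell count with miR-34 switched on is under 0.7 times the count with it off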); settings: A549 miR-34 inducible, Hoechst nuclei count, 48 h
# [9] = system: F380Y; assay: modulators of BK channel variants, profiling panel, selectivity assay, cell-based, U2OS BacMam, thallium flux, beta subunits (AID 1259406); settings: at 30 µM;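 note: initial slope of Thallos dye fluorescence rise after thallium is added; log ratio against the mean of 0.3% DMSO vehicle wells on the same plate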
# [10] = system: F380Y/beta1; assay: as above; settings: at 30 µM
# [11] = system: F380Y/beta2Delta; assay: as above; settings: at 30 µM
# [12] = system: F380Y/beta4; assay: as above; settings: at 30 µM
# [13] = molecular target: Calcium-activated potassium channel subunit alpha-1 (Homo sapiens) + Leucine-rich repeat-containing protein 26 (Homo sapiens) (UniProt Q12791+Q2I0M4); assay: as above; settings: F380Y/Slo1WT/gamma1, at 30 µM
# Chain of Calcium-activated potassium channel subunit alpha-1 (Homo sapiens) + Leucine-rich repeat-containing protein 26 (Homo sapiens) (Q2I0M4 whole entry, looked up, one chain of several): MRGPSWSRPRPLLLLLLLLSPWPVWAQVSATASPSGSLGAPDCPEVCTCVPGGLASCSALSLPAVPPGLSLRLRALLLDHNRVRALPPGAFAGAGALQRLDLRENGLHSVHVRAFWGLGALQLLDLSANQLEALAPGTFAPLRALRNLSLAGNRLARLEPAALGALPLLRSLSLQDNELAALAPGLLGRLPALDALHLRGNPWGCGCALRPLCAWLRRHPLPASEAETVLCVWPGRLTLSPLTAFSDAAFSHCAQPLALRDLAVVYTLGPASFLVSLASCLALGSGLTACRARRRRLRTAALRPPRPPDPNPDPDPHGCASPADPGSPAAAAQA
# [14] = system: R275C; assay: as above; settings: at 30 µM
# [15] = system: R275C/beta1; assay: as above; settings: at 30 µM
# [16] = system: R275C/beta2Delta; assay: as above; settings: at 30 µM
# [17] = system: R275C/beta4; assay: as above; settings: at 30 µM
# [18] = system: R275C/Slo1WT/beta2; assay: as above; settings: at 30 µM
# [19] = survival rescue of mitochondrial mutant cells in low glucose, primary screen, MELAS cybrids, Rieske KO mouse fibroblasts, CellTiter-Glo (AID 1508586;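 active = mean z-score across replicates of 1.96 or higher in either the MELAS or the Rieske mutant cell line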;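 note: z relative to plate mean and SD of compound and empty wells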)
# [20] = measured here: epithelial PC-3E GFP cell survival
# [21] = measured here: mesenchymal TEM4-18 mCherry cell survival
# [22] = stronger effect = lower value, cell number ratio, induced over uninduced
# [23] = measured here: relative caspase fold change +Dox/-Dox
# [24] = measured here: total cells with miR-34 induction, stronger effect = lower value
# [25] = measured here: total cells without miR-34 induction
# [26] = MELAS cybrid survival, CellTiter-Glo 48 h, stronger effect = higher value
# [27] = Rieske KO mouse fibroblast survival, CellTiter-Glo 72 h
smiles,measurement,setting,value
CC[C@H]1OC(=O)[C@H](C)[C@@H](O[C@H]2C[C@@](C)(OC)[C@@H](O)[C@H](C)O2)[C@H](C)[C@@H](O[C@@H]2O[C@H](C)C[C@H](N(C)C)[C@H]2O)[C@](C)(O)C[C@@H](C)CN(C)[C@H](C)[C@@H](O)[C@]1(C)O,parasite load remaining,[1],58.8% (inactive) and 152% (inactive) and 299% (inactive)
same,viability,[1],118% and 82.2% and 91.4%
same,fluorescence ratio,[2],1.05 (inactive)
same,inhibition,[3],1.36% (inactive)
same,inhibition,[4],-1.24% (inactive)
same,fluorescence ratio,[5],1.02 (inactive)
same,mean signal,[6],266 (inactive)
same,red/green cell ratio (normalised),[7],1.25 (inactive)
same,normalised cell number,[7]; [20],1.02
same,normalised cell number,[7]; [21],1.27
same,fold change,[8]; [22],0.953 (inactive) and 0.891 (inactive)
same,fold change,[8]; [23],2.3 and 7.33
same,cell count,[8]; [24],9960 and 9940
same,cell count,[8]; [25],10500 and 11200
same,log fold change Tl+ flux,[9],0.0649 (inactive)
same,log fold change Tl+ flux,[10],0.00314 (inactive)
same,log fold change Tl+ flux,[11],0.0029 (inactive)
same,log fold change Tl+ flux,[12],-0.0644 (inactive)
same,log fold change Tl+ flux,[13],-0.014 (inactive)
same,log fold change Tl+ flux,[14],0.011 (inactive)
same,log fold change Tl+ flux,[15],0.0228 (inactive)
same,log fold change Tl+ flux,[16],-0.0452 (inactive)
same,log fold change Tl+ flux,[17],-0.073 (inactive)
same,log fold change Tl+ flux,[18],0.026 (inactive)
CC(CCCCC(=O)Nc1ccc(C(F)(F)F)cc1)NCCc1cnc[nH]1 (stereo not drawn),parasite load remaining,[1],54.5% (inactive)
same,viability,[1],67%
same,fluorescence ratio,[2],0.96 (inactive)
same,inhibition,[3],-8.95% (inactive)
same,inhibition,[4],-4.33% (inactive)
same,fluorescence ratio,[5],0.92 (inactive)
same,mean signal,[6],233 (inactive)
same,fold change,[8]; [22],0.859 (inactive) and 0.909 (inactive)
same,fold change,[8]; [23],1.55 and 0.779
same,cell count,[8]; [24],8900 and 8240
same,cell count,[8]; [25],10400 and 9060
same,log fold change Tl+ flux,[9],0.0425 (inactive)
same,log fold change Tl+ flux,[10],0.0554 (inactive)
same,log fold change Tl+ flux,[11],-0.00659 (inactive)
same,log fold change Tl+ flux,[12],-0.0291 (inactive)
same,log fold change Tl+ flux,[13],0.0127 (inactive)
same,log fold change Tl+ flux,[14],-0.0675 (inactive)
same,log fold change Tl+ flux,[15],0.0449 (inactive)
same,log fold change Tl+ flux,[16],0.0193 (inactive)
same,log fold change Tl+ flux,[17],0.0332 (inactive)
same,log fold change Tl+ flux,[18],0.00571 (inactive)
O=C(CN1c2ccccc2Sc2ccccc21)NN=Cc1ccco1,log fold change Tl+ flux,[9],0.028 (inactive)
same,log fold change Tl+ flux,[10],0.0239 (inactive)
same,log fold change Tl+ flux,[11],-0.0113 (inactive)
same,log fold change Tl+ flux,[12],-0.113 (active)
same,log fold change Tl+ flux,[13],0.0102 (inactive)
same,log fold change Tl+ flux,[14],-0.00994 (inactive)
same,log fold change Tl+ flux,[15],0.0301 (inactive)
same,log fold change Tl+ flux,[16],-0.0092 (inactive)
same,log fold change Tl+ flux,[17],0.0737 (inactive)
same,log fold change Tl+ flux,[18],0.032 (inactive)
Cc1cccc(CCN2CCC(C(=O)c3ccc(NS(C)(=O)=O)cc3)CC2)n1,parasite load remaining,[1],49.2% (inactive)
same,viability,[1],75.4%
same,fluorescence ratio,[2],0.97 (inactive)
same,inhibition,[3],-6.33% (inactive)
same,fluorescence ratio,[5],0.95 (inactive)
same,mean signal,[6],229 (inactive)
same,fold change,[8]; [22],0.911 (inactive) and 0.937 (inactive) and 0.845 (inactive)
same,fold change,[8]; [23],1.08 and 1.19 and 0.815
same,cell count,[8]; [24],9110 and 5280 and 8030
same,cell count,[8]; [25],10000 and 5630 and 9500
same,log fold change Tl+ flux,[9],0.00945 (inactive)
same,log fold change Tl+ flux,[10],0.0315 (inactive)
same,log fold change Tl+ flux,[11],0.0105 (inactive)
same,log fold change Tl+ flux,[12],-0.0658 (inactive)
same,log fold change Tl+ flux,[13],0.0152 (inactive)
same,log fold change Tl+ flux,[14],-0.00568 (inactive)
same,log fold change Tl+ flux,[15],0.0227 (inactive)
same,log fold change Tl+ flux,[16],-0.0466 (inactive)
same,log fold change Tl+ flux,[17],0.0164 (inactive)
same,log fold change Tl+ flux,[18],-0.028 (inactive)
CN(C)CCOc1ccc(/C(=C(/CCCl)c2ccccc2)c2ccccc2)cc1,parasite load remaining,[1],2.65% (inactive) and 4% (inactive)
same,viability,[1],97.2% and 73.5%
same,fluorescence ratio,[2],0.79 (active)
same,inhibition,[3],-1.97% (inactive)
same,inhibition,[4],20.1% (inactive)
same,fluorescence ratio,[5],0.82 (inactive)
same,mean signal,[6],204 (inactive)
same,red/green cell ratio (normalised),[7],0.97 (inactive)
same,normalised cell number,[7]; [20],1.07
same,normalised cell number,[7]; [21],1.04
same,fold change,[8]; [22],0.93 (inactive) and 0.787 (inactive)
same,fold change,[8]; [23],0.696 and 1.39
same,cell count,[8]; [24],6550 and 5410
same,cell count,[8]; [25],7040 and 6880
same,z-score,[19]; [26],-2.09 (inactive) and -0.316 (inactive)
same,z-score,[19]; [27],-0.803 and -1.13
same,log fold change Tl+ flux,[9],0.00227 (inactive)
same,log fold change Tl+ flux,[10],-0.0377 (inactive)
same,log fold change Tl+ flux,[11],0.0156 (inactive)
same,log fold change Tl+ flux,[12],0.0185 (inactive)
same,log fold change Tl+ flux,[13],-0.0413 (inactive)
same,log fold change Tl+ flux,[14],-0.0555 (inactive)
same,log fold change Tl+ flux,[15],0.25 (active)
same,log fold change Tl+ flux,[16],-0.123 (active)
same,log fold change Tl+ flux,[17],-0.0377 (inactive)
same,log fold change Tl+ flux,[18],-0.045 (inactive)
COc1ccc(C[C@H](C)NC[C@@H](O)c2ccc(O)c(NC=O)c2)cc1,parasite load remaining,[1],66.9% (inactive)
same,viability,[1],77.1%
same,fluorescence ratio,[2],1.02 (inactive)
same,inhibition,[3],-9.9% (inactive)
same,inhibition,[4],-0.1% (inactive)
same,fluorescence ratio,[5],0.98 (inactive)
same,mean signal,[6],235 (inactive)
same,fold change,[8]; [22],0.975 (inactive)
same,fold change,[8]; [23],0.716
same,cell count,[8]; [24],8230
same,cell count,[8]; [25],8440
same,z-score,[19]; [26],-0.844 (inactive)
same,z-score,[19]; [27],-0.643
same,log fold change Tl+ flux,[9],-0.0497 (inactive)
same,log fold change Tl+ flux,[10],-4.2e-05 (inactive)
same,log fold change Tl+ flux,[11],0.0145 (inactive)
same,log fold change Tl+ flux,[12],-0.0214 (inactive)
same,log fold change Tl+ flux,[13],0.0199 (inactive)
same,log fold change Tl+ flux,[14],0.00389 (inactive)
same,log fold change Tl+ flux,[15],0.0191 (inactive)
same,log fold change Tl+ flux,[16],-0.0506 (inactive)
same,log fold change Tl+ flux,[17],0.0483 (inactive)
same,log fold change Tl+ flux,[18],0.0259 (inactive)
CCOC(=O)c1ccc(OC(=O)CCCCCN=C(N)N)cc1,parasite load remaining,[1],117% (inactive) and 36.3% (inactive)
same,viability,[1],77.4% and 88.1%
same,fluorescence ratio,[2],1.04 (inactive)
same,inhibition,[3],0.4% (inactive)
same,inhibition,[4],-1.64% (inactive)
same,fluorescence ratio,[5],0.95 (inactive)
same,mean signal,[6],243 (inactive)
same,z-score,[19]; [26],-0.35 (inactive) and 0.272 (inactive)
same,z-score,[19]; [27],0.185 and -0.0147
same,log fold change Tl+ flux,[9],-0.0684 (inactive)
same,log fold change Tl+ flux,[10],-0.00638 (inactive)
same,log fold change Tl+ flux,[11],-0.0274 (inactive)
same,log fold change Tl+ flux,[12],-0.0274 (inactive)
same,log fold change Tl+ flux,[13],0.00659 (inactive)
same,log fold change Tl+ flux,[14],-0.063 (inactive)
same,log fold change Tl+ flux,[15],-0.0293 (inactive)
same,log fold change Tl+ flux,[16],-0.0476 (inactive)
same,log fold change Tl+ flux,[17],-0.00905 (inactive)
same,log fold change Tl+ flux,[18],-0.0477 (inactive)
